# Pf Dd2 inh = Plasmodium falciparum Dd2 growth inhibition; hit rate 4.3% among 120,000; Potency, µM (series often up to 28.9 µM), without a hit: top-dose activity, negative = inhibition, most hits filed as inhibitors; AID 1347417; P. falciparum Dd2 growth, SYBR Green, 72 h; active = well fitted inhibition curve with a large enough effect;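 note: plate controls were DMSO vehicle for no effect and reference drug for full effect; nearly all actives have a fitted effect of over 65% in size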
#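 Infected erythrocytes (Dd2, 0.3% parasitemia, 2.5% hematocrit final) are added to compound in RPMI-1640/Albumax II medium, grown 72 h at 37C in low oxygen, then lysed with saponin/Triton-X containing SYBR Green and read by fluorescence.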
# Numbers without * were called inactive; i = inactive; [ ] = another dose, or the depositor's remark. The sample as a whole holds a higher share of hits than the screen did. Potency is the fitted concentration of half-maximal effect.
SMILES,Pf Dd2 inh
CCn1c2c(c(=O)n1-c1ccccc1)CCN(C(=O)Cc1ccccc1)C2,15%[44.1 µM]
Cc1cccc(N(C)S(=O)(=O)c2nnc(NC(=O)c3cccs3)s2)c1,28%
COc1ccc(C(=O)N2CCC(C(=O)Nc3ccc(OC)cc3OC)CC2)cc1,52%
Cc1ccc(C(=O)N[C@H]2CO[C@H]3[C@@H]2OC[C@H]3OC(=O)Nc2ccc(C(C)C)cc2)cc1,-14%[44.1 µM]
Cc1nn2c(c1-c1ccccc1C(C)C)N(Cc1ccc(C(=O)O)cc1)CCC2,-10%[44.1 µM]
COc1ccc(-c2cc(N3CCCN(C(=O)c4ccccc4)CC3)n[nH]2)cc1,-1%
CCN(CC)C(=O)[C@@H]1C[C@@H](NC(=O)C2CCCC2)CN1Cc1ccoc1,i
Cc1ccc2oc(C(=O)Nc3ccc(S(=O)(=O)N(C)c4ccccc4)cc3)cc(=O)c2c1,10%
c1ccc(CN2CCC[C@H]2c2nc(-c3ccnc(N4CCOCC4)c3)no2)nc1,7.1µM*
COc1ccc(C(=O)N2CCc3c(nc4cc[nH]n4c3=O)C2)c(C)c1,i
CC(=O)N1CCN(c2cc(-c3noc([C@@H]4CCCN4Cc4ccc(CO)o4)n3)ccn2)CC1,i
COCCN1C(=O)c2ccccc2C(C(=O)Nc2nnc(C(C)C)s2)C12CCCCC2 (stereo not drawn),11µM*
COc1cccc(NC(=O)c2cccn(Cc3ccccc3C)c2=O)c1,i
CCn1ccc2cc(S(=O)(=O)N3CCC(C(=O)NCCc4ccccc4)CC3)ccc21,-9%
Cc1cc(C(=O)N2CC(F)(F)C[C@H]2c2nc(C3CC3)no2)c(C)o1,3.2µM*
CCOC(=O)C1CCN(C(=O)C2CCN(C3=NS(=O)(=O)C(c4ccc(C)cc4)=C3CC)CC2)CC1,11µM*
CCNC(=O)CCCN1C(=O)CCn2nc(-c3cccn3C)cc21,i
Cc1ccc(CNC(=O)c2nn(-c3ccc(Cl)cc3)nc2CO)cc1,3%
CC(=O)c1ccc(N2CCN(S(=O)(=O)c3ccc4[nH]c5c(c4c3)CCCCC5)CC2)cc1,i
CC(C)CNc1ccc2c(n1)C(C)(C(=O)Nc1ccn(C)n1)CN(Cc1ccccc1)C2 (stereo not drawn),-14%[44.1 µM]
CCN(CC)CCCNC(=O)Cc1csc2nc(-c3ccc(Cl)cc3)cn12,8.9µM*
CCn1cc(C(=O)NCCc2ccc(C)cc2)c(=O)c2cc(S(=O)(=O)N3CCC(C)CC3)ccc21,i
COc1ccc(-c2nc3n(n2)C(c2cccc(C)c2)C(C(N)=O)=C(C)N3)cc1OC (stereo not drawn),-10%
COc1ccc(CNC(=O)C[C@@H]2O[C@H](CNC(C)=O)[C@@H](O)[C@H]2O)cc1,3%[44.1 µM]
CCOc1ccc(C(=O)Nc2ccc3nc(SCC(=O)N4CCOCC4)sc3c2)cc1,8.9µM*
SMILES,Pf Dd2 inh
CC(=O)NC1(C)CCN(Cc2ccc(-c3ccc4ccccc4c3)cc2)C1 (stereo not drawn),10µM*
O=C(Cn1cccc1-c1nc(-c2ccc(F)cc2)no1)N1CCN(c2ccccc2F)CC1,i
COc1ccc(C(=O)N2CCCC(c3nn(-c4ccc(F)cc4)c(=O)[nH]3)C2)cc1 (stereo not drawn),-14%
Cc1ccc2nc(N(Cc3cccnc3)C(=O)Cc3ccccc3)sc2c1,5µM*
Cc1cnc(C(=O)N2CCCN(S(=O)(=O)c3ccccc3)CCC(=O)NCC2)cn1,19%
COc1ccc(-c2cc3nc(N)cc(=O)n3[nH]2)cc1,26%
CN1C[C@H](NS(C)(=O)=O)CCC[C@@H](C(=O)NCc2cc(F)cc(F)c2)CC1=O,-1%[44.1 µM]
CCOc1ccc(CCNC(=O)c2cc3n(n2)CCCN(Cc2ccc(C)cc2)C3=O)cc1OCC,i
O=C(NCc1ccc(Cl)cc1)c1cc2ccc3cccnc3c2[nH]1,-17%
O=S(=O)(c1cccnc1)N1CCc2onc(-c3cccc4ccccc34)c2C1,-17%
CC(C)(C)C(=O)N1CCC2(CC1)C(=O)N(CC(=O)Nc1cccc(Cl)c1)CN2c1ccccc1,4µM*
Cc1ccncc1-c1c(C)nn2c1N(Cc1cccc(O)c1)CCC2,i
COc1cc(OC)c(NC(c2nnc(-c3ccccc3)o2)c2ccc(F)cc2Cl)cc1Cl (stereo not drawn),6.3µM*
CCOC(=O)C1CCN(C(=O)c2c[nH]c3ncccc23)CC1,0%[44.1 µM]
CN(C)c1cccc(Oc2nnnn2[C@H]2CO[C@H]3[C@@H]2OC[C@@H]3NC(=O)NC2CCCCC2)c1,-14%
Cc1ccc(C)c(CNS(=O)(=O)c2ccc3c(c2)C(C)(C)C(=O)N3C)c1,22%
C=CCOC(=O)C1=C(C)N=C2SC=C(CC(=O)NCc3ccco3)N2C1c1cccc(C)c1 (stereo not drawn),-3%
O=[S+]([O-])(Nc1nncs1)c1ccc2c(c1)OCCN(Cc1ccncc1)C2,i
CC1=C[C@@H](CNC(=O)CCC(=O)O)[C@H](C(C)C)C[C@H]1CC(=O)NCc1ccccn1,19%[44.1 µM]
O=C1CC(c2ccccc2)N(Cc2ccncc2)CCCN(C(=O)C2CCCCC2)CCN1 (stereo not drawn),-26%
CCc1ccc(CNCc2c(C(=O)O)n(Cc3ccc(C)cc3)c3cc(C)ccc23)cc1,5µM*
O=C(NCc1ccc(F)cc1)c1cc(-c2cnccc2Cl)c2cccn2n1,8.9µM*
Cc1ccc(/C=C/c2onc(C)c2S(=O)(=O)N2CCC(C(=O)N3CCN(c4cccc(C)c4)C(C)C3)CC2)cc1 (stereo not drawn),i
CC(=O)N1CCC(N2CCC[C@H]2c2nc(-c3ccc(-n4ccnc4)nc3)no2)CC1,-21%[44.1 µM]
O=C(N[C@@H]1CN(Cc2c(F)cccc2Cl)C[C@H]1CO)C1CC1,-8%
SMILES,Pf Dd2 inh
Cc1nn(-c2ccc(C(C)C)cc2)c(C)c1[C@@H]1C=C[C@@H](NC(=O)NCc2ccccc2)C1,-30%[44.1 µM]
CC(C)NC(=O)N[C@H]1CCN2C(=O)c3cc(-c4ccsc4)ccc3NC(=O)[C@@H]2C1,13µM*
CCN1CCN(CCNC(=O)C2N(C(C)C)C(=O)C23CCCCC3)CC1 (stereo not drawn),12%
O=c1[nH]c(C2CCCN(Cc3ccc(C(F)(F)F)cc3)C2)nn1-c1ccccc1 (stereo not drawn),-20%
CCc1ccccc1NC(=O)C(C)n1c(=O)cc(C)c2c(C)nn(-c3ccccc3)c21 (stereo not drawn),i
CCOc1ccc(NCc2cccn2-c2nnc(N3CCC(C(=O)NCc4cccc(OC)c4)CC3)s2)cc1,i
Cc1ccc(-n2nc3c(N4CCC(C(=O)NC5CCCCC5)CC4)nnc(C)c3c2C)cc1,10%
CCCCCC(=O)N(c1ccc(OCC)cc1)S(=O)(=O)c1ccc2c(c1)n(C)c(=O)n2C,-26%
Cc1cccc(CC(=O)N2CC(c3nc(CCc4ccccc4)no3)C2)c1,-8%
CNC(=O)C1(N2CCC[C@H]2C(=O)NCc2cccnc2)CCCCC1,24%[44.1 µM]
COc1ccc(C(=O)N2CCC(c3n[nH]c(=O)n3-c3ccccc3)CC2)cc1OC,i
O=C(Cc1ccccn1)N1CCC(N2CCCNC2=O)CC1,19%[44.1 µM]
CCOc1ccc2c(n1)CCN(C(=O)c1cccc(C)c1)C2,-8%
O=C(Nc1ccc(Cl)c(C(F)(F)F)c1)C1CCN(S(=O)(=O)c2cccc3nonc23)CC1,i
CCS(=O)(=O)c1ncc(N(Cc2ccccc2)Cc2ccco2)c(C(=O)Nc2ccc(C)c(C)c2)n1,5µM*
Cc1ccc2nc(C3CCN(Cc4cccs4)CC3)[nH]c(=O)c2c1,-1%[44.1 µM]
Cc1noc(C)c1-c1cc2c(cc(C)n2C)c(-c2ccccc2)n1,i

# High-throughput results as filed in PubChem.
